# Bioassay records deposited in PubChem by National Center for Advancing Translational Sciences (NCATS).
# Most compounds without a hit are left out; they make up all but 21% or so of the library.
# CHX counter: affects cycloheximide protein synthesis inhibition readout, counter-screen; max response, %; actives 12% (n = 300,000); AID 2314; cell reporter, cycloheximide protein synthesis inhibition counterscreen; in the data active means max response mostly above about 13%, no sharp cut-off; inactive means mostly below about 14%; further: read at 38.3 µM for the half of the compounds with a filed dose; 0% is about no effect
# Shiga toxin inh: inhibitors of Shiga toxin in Vero cells | AID 2315 | Vero cells, Shiga toxin protein synthesis inhibition reporter | actives 9.2% (n = 290,000) | inhibition, % at 38.7 µM; in the data active means inhibition mostly above about 28%, no sharp cut-off; inactive means mostly below about 43%; further: 0% is about no effect
# Pf growth 48h: inhibits P. falciparum growth in the first generation, 48 h; P. falciparum luciferase growth in erythrocytes, 48 h; Potency, µM (series often up to 28.7 µM), inactives show at the top dose activity change, negative = inhibition, hits mostly inhibitors; actives 5.9% (n = 310,000); AID 504832; further: potency means the concentration at half of the fitted maximal effect; on the % scale 0 is the no-effect control and ±100 the full control effect
#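 Compounds are pin-transferred into medium, infected erythrocytes (2% hematocrit, 0.1% parasitemia final) are added, and plates sit one parasite generation at 37 C in 5% CO2. Detection reagent is then added and luminescence measured.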
# NS1 function inh: inhibitors of influenza NS1 protein function | Potency, µM (doses to about 46.1 µM), without a hit: at the top dose activity, positive = more growth | actives 0.4% (n = 270,000) | AID 2326; calls by dose curve; further: potency means the concentration at half of the fitted maximal effect; actives are rising curves; nearly all actives have a fitted effect of over 50% in size
#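 A cell-based growth assay was used: compounds that relieve NS1-induced slow growth of budding yeast raise OD600. Assay medium was yeast nitrogen base with ammonium sulphate and -URA supplement, pH 6.0, with 2% galactose.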
# Pf growth 96h: inhibits malaria parasite growth, 96 h | P. falciparum luciferase reporter growth, 96 h | Potency, µM (doses to about 28.7 µM), for the others: top-dose activity change, negative = inhibition, actives largely listed as inhibitors | actives 6.9% (n = 320,000); further: potency means the concentration at half of the fitted maximal effect; on the % scale 0 is the no-effect control and ±100 the full control effect
#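 Plates of compound plus infected erythrocytes (2% hematocrit, 0.05% parasitemia final) incubate 96 hours, 37 C, 5% CO2. Detection reagent added; reduced luminescence from the parasites' luciferase reporter flags inhibition.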
# Numbers without * were called inactive; i = inactive; ? = inconclusive; / = no result given; [ ] = remark or other dose. Unless noted, the call rests on the fitted dose curve; in most records, active means well fitted inhibition curve with a large enough effect; inconclusive means small, poorly fitted or top-dose-only effect, or another doubt; inactive means no such curve, though single readings can be large or run the other way.
SMILES,CHX counter,Shiga toxin inh,Pf growth 48h,NS1 function inh,Pf growth 96h
CCNC(=S)Nc1ccc(C)c(Cl)c1,-2,10,-4%,-3%,22%
Cc1ccccc1-n1c(SCC(=O)Nc2ccccc2)nc2nc3c(cc2c1=O)CCCC3,-3,-10,?,?,46%
CC[C@H](C)[C@H](NC(=O)[C@H](CC(=O)O)NC(=O)[C@H](CC(N)=O)NC(=O)[C@@H](NC(=O)[C@H](CCCNC(=N)N)NC(=O)[C@@H](NC(=O)[C@@H](NC(=O)[C@@H](NC(=O)[C@@H](NC(=O)[C@H](CCCCN)NC(=O)[C@@H](NC(=O)[C@H](CC(C)C)NC(=O)[C@@H](NC(=O)[C@H](CCCCN)NC(=O)[C@@H](NC(=O)[C@H](CC(=O)O)NC(=O)[C@H](CC(=O)O)NC(=O)[C@H](CCC(N)=O)NC(=O)[C@@H](NC(=O)[C@H](CCCCN)NC(=O)[C@H](CCC(N)=O)NC(=O)[C@@H](NC(=O)[C@@H]1CCCN1C(=O)[C@@H](N)C(C)C)[C@@H](C)CC)C(C)C)[C@@H](C)O)[C@@H](C)O)[C@@H](C)CC)[C@@H](C)O)[C@@H](C)CC)C(C)C)[C@@H](C)O)[C@@H](C)CC)C(=O)N[C@@H](CO)C(=O)N[C@@H](Cc1cnc[nH]1)C(=O)N[C@H](C(=O)N[C@@H](CCC(N)=O)C(=O)N[C@@H](CO)C(=O)N[C@H](C(=O)N[C@@H](CO)C(=O)N[C@@H](CO)C(=O)N[C@@H](CCCCN)C(=O)N[C@@H](CCC(N)=O)C(=O)N[C@@H](CCCCN)C(=O)O)C(C)C)[C@@H](C)O,-5,-4,/,/,/
O=C(NC1CCC(O)CC1)c1ccc(-c2ccc([N+](=O)[O-])cc2)o1 (stereo unspecified),17*,37,20%,12%,16%
CN(CC(=O)NC1CCN(Cc2ccccc2)CC1)S(=O)(=O)c1ccc(Br)s1,-2,-8,-27%,31%,25%
CN(C)c1nc(-c2ccccc2)[n+](C)s1,-6,-16,12µM*,-6%,23%
O=C(CSc1nc2ccccc2s1)NCCOc1ccc(Cl)cc1,-2,17,7%,-38%,?
Cc1nc2ccc(Br)cc2c2c1CC(CO)O2 (stereo unspecified),-4,-8,20%[0.00184 µM],0%,-1%
Oc1ccc(Cl)cc1Cc1cc(Cl)ccc1O,-1,26,?,-37%,?
CCn1cc(CN2CCCC(C(=O)c3ccc(-c4ccccc4)cc3)C2)cn1 (stereo unspecified),-2,-10,42%,2%,-18%
CCCc1nnc(NC(=O)OCC)s1,-2,4,51%,-1%,-16%
O=C1CN(c2nc3nonc3nc2N2CCCCC2)CCN1,-1,-8,10%,5%,?
CCn1c(SCc2ccc(C#N)cc2)nnc1-c1ccc(S(=O)(=O)N2CCCCC2)cc1,9,-1,1.5µM*,10%,-2%
COc1ccc(NC(=O)C2CCN(S(=O)(=O)c3cccc4nonc34)CC2)c(OC)c1,-1,-5,-13%,3%,-7%
CN1CCCC(OC(=O)c2ccc(C#N)cc2)C1 (stereo unspecified),1,1,2%,3%,27%
Cc1ccc2[nH]c3c(c2c1)CN(C(=O)CN1c2ccc(F)cc2CCC1C)CC3 (stereo unspecified),-3,4,12µM*,-19%,13µM*
NC(=O)c1cc(C(=O)Cc2ccc(Cl)cc2)c[nH]1,23*,40*,69%,3%,56%
CCCCSc1nc2sc3c(c2c(=O)n1-c1ccc(C)cc1)CCN(C)C3,3,-3,?,5%,?
O=C(Nc1nc2c(F)c(F)c(F)cc2s1)c1ccco1,29*,103*,62%,-16%,67%
C/C(Cn1cnc([N+](=O)[O-])n1)=N\NC(=O)c1ccc(F)cc1,25*,41*,-24%,5%,?
O=C(CCCNc1ccccc1)N/N=C/c1cccs1,-4,-3,-1%,-3%,17%
O=C(O)c1cccc(N/N=C/c2cccs2)c1,84*,147*,383%,18%,i
N#Cc1ccc(-n2nccc2-c2cnc3n(c2=O)CCS3)cc1,26*,2,/,0%,19%
Cc1ccc(CNC(=O)CSc2nc3c(sc4ccccc43)c(=O)n2CCCN2CCCC2)cc1,-14,-21,10µM*,/,25%
O=S(=O)(Cc1ccccc1)N(O)c1ccccc1,10,5,?,?,29%
SMILES,CHX counter,Shiga toxin inh,Pf growth 48h,NS1 function inh,Pf growth 96h
COc1ccc(C(=O)Nc2ccc(C)cn2)cc1S(=O)(=O)N1CCCc2ccccc21,/,/,12µM*,/,?
CCc1ccc(CN(C)C(=O)CC2C(=O)NCCN2Cc2ccoc2)cc1 (stereo unspecified),2,4,0%,1%,?
COc1ccc(SCC(=O)c2cc(C)c(OC(=S)N(C)C)c(C)c2)cc1,48*,67,?,-8%,/
CCOc1ccc(C(=O)NN2CCOCC2)cc1,-2,9,-3%,-9%,0%
COc1ccc(Nc2cc(C(=O)N3CCc4ccccc4C3)c3ccccc3n2)c(OC)c1,9,17,13µM*,/,20%
COc1ccc(C(=O)Nc2ccnn2C2CCN(Cc3cccnc3)CC2)cc1,-1,-6,13%,-4%,-8%
O=C(CCl)Nc1ccc(-c2ccccc2)cc1,-7,-21,?,/,13µM*
CC(=O)Nc1ccc(NC(=O)CSc2nnc(-c3cccs3)n2N)cc1,/,/,-14%,/,19%
COc1cc(C(=O)NCCC(C)C)ccc1OCc1ccc(Cl)cc1Cl,-3,-5,10µM*,0%,4.7µM*
